PubChem BioAssay AID620 (Sanford-Burnham Center for Chemical Genomics, 2007)
Screen size: about 87,000 compounds; about 360 (0.41%) were called active. No stated cut-off is given here; in the data, active means cytotoxicity above about 50%; inactive means the rest. Only a selection was taken, and actives are over-represented in it overall.

Assay: HT1080 cell viability loss – fluorescence readout (AID 620);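 further: cells exposed to compound overnight then 4 h with Alamar Blue; 0% = vehicle DMSO and 100% = killing control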
Conditions: at 10 µM, stronger effect = higher value
For `CCOC(=O)COc1cccc2c(=O)n(CC(=O)NCc3ccc4c(c3)OCO4)ccc12`, the cytotoxicity was 13.3% (inactive). In the case of `COc1ccc(NC(=O)c2ccc(-n3nc(C)cc3C)cc2)cc1OC`, the cytotoxicity was -17.7% (inactive). For `Cc1ccc(NC(=O)CN2CCCCCC2)c(Br)c1`, the cytotoxicity was -14.9% (inactive). With `Cc1cccc2cc3c(N)c(C(=O)N4CCOCC4)sc3nc12` the cytotoxicity was 59% (active). In the case of `N=c1n(CCN2CCOCC2)c2ccccc2n1CC(=O)c1ccc(Cl)c(Cl)c1`, the cytotoxicity was 80.5% (active). For `CSc1nnc(-c2ccccc2)o1`, the cytotoxicity was -3.8% (inactive). With `COc1ccc(OC)c(C2=Nn3c(nnc3-c3ccncc3)SC2)c1` the cytotoxicity was 2.2% (inactive). With `CSc1cc(-c2ccc(Cl)cc2)n(Cc2ccccc2)c(=O)c1C#N` the cytotoxicity was -8.7% (inactive). In the case of `O=C(OCC#CCSc1nnc(-c2ccc([N+](=O)[O-])cc2)o1)c1cccs1`, the cytotoxicity was -10.8% (inactive). With `CCOC(=O)N1CCN(C(=O)c2ccccc2-c2ccccc2)CC1` the cytotoxicity was 58.5% (active). In the case of `Cn1nc(-c2ccccc2)c(-c2nc(-c3cccc(C(F)(F)F)c3)no2)c1Cl`, the cytotoxicity was 6.9% (inactive). In the case of `COc1cc(NS(=O)(=O)c2ccc(OC)c(C)c2C)c(OC)cc1Cl`, the cytotoxicity was 55.1% (active). For `CCOc1ccc2nc(SCC(=O)NC(=O)NCc3ccco3)[nH]c2c1`, the cytotoxicity was -12.9% (inactive). With `COc1ccc(-n2nnc3c(=O)n(C/C=C/c4ccccc4)cnc32)cc1` the cytotoxicity was -3.8% (inactive). For `CC1(C)CC(=O)C(C2C3=C(CC(C)(C)CC3=O)Oc3ccccc32)=C(O)C1` (configuration not stated), the cytotoxicity was -2.6% (inactive). With `COC(=O)c1ccc(C(=O)OC)c(NC(=O)CSc2nc(-c3ccco3)cc(C(F)(F)F)n2)c1` the cytotoxicity was 5.6% (inactive). In the case of `COc1cccc(OCCSc2nnc3sc4ccccc4n23)c1`, the cytotoxicity was 12.4% (inactive). For `CC1=CCC(Cc2nc3ccccc3o2)C1(C)C` (configuration not stated), the cytotoxicity was 0.6% (inactive). With `C=CCN1C(=O)S/C(=C/c2ccsc2)C1=O` the cytotoxicity was 2.6% (inactive). In the case of `CCOCCOC(=O)c1[nH]c2c(c1C)C(=O)CC(c1ccc(N(C)C)cc1)C2` (configuration not stated), the cytotoxicity was -3.6% (inactive). With `Cc1cc(C(C)(C)C)nc2[nH]n(-c3ccccc3)c(=O)c12` the cytotoxicity was -2.1% (inactive). With `COc1ccc(S(=O)(=O)CCC(=O)NCCc2ccc(C)cc2)cc1` the cytotoxicity was -7.2% (inactive). In the case of `O=C1NCCCC1C(=O)N1CCN(C(=O)C2CCCNC2=O)CC1` (configuration not stated), the cytotoxicity was -7.4% (inactive). With `Cc1ccc(C2CC(=O)Nc3cc4c(cc32)OCCO4)s1` (configuration not stated) the cytotoxicity was 7.9% (inactive). For `O=C(NCc1csc(-c2ccccc2)n1)c1ccco1`, the cytotoxicity was -1.4% (inactive). For `CN1CCN(Cc2cc(COCc3ccccc3)c3cccnc3c2O)CC1`, the cytotoxicity was 43.1% (inactive). With `COc1ccc(NC(=O)C(CC(C)C)NC(=O)c2ccccc2C)cn1` (configuration not stated) the cytotoxicity was 0.6% (inactive). For `CCn1c(SCC(=O)Nc2ccc3c(c2)OCCO3)nnc1-c1ccccn1`, the cytotoxicity was 37% (inactive). With `CCN(CC)CC(=O)c1c[nH]c2ccccc12` the cytotoxicity was 3.6% (inactive). In the case of `CCn1c(SCC(=O)c2cc(C)n(-c3ccc(C(=O)OC)cc3)c2C)nnc1-c1cccnc1`, the cytotoxicity was 69.6% (active). With `C=C(C)CSc1nc(C)c(Cc2ccccc2)c(=O)[nH]1` the cytotoxicity was -0.4% (inactive). For `Cc1nnc(SCCn2c(N3CCN(C)CC3)nc3c2c(=O)n(C)c(=O)n3C)s1`, the cytotoxicity was -3.5% (inactive). For `CCCC(=O)N1CCN(c2ccc(NC(=O)c3cc4ccccc4o3)cc2Cl)CC1`, the cytotoxicity was 69.8% (active). With `Cn1c(N)c(C(=O)COC(=O)c2cc(C(F)(F)F)nc3ccccc23)c(=O)n(Cc2ccccc2)c1=O` the cytotoxicity was 5.9% (inactive). With `CCOC(=O)N1CCN(C(=O)CSc2nc3ccccc3c(=O)n2-c2ccccc2)CC1` the cytotoxicity was 5.2% (inactive). With `CCCCS(=O)(=O)/C=C\C=C/S(=O)(=O)CCCC` the cytotoxicity was 94% (active). With `O=C(CSc1ncn(-c2ccccc2)n1)c1cccs1` the cytotoxicity was -3.1% (inactive). For `Nc1cccc(Nc2nc(OC(C(F)(F)F)C(F)(F)F)nc(OC(C(F)(F)F)C(F)(F)F)n2)c1`, the cytotoxicity was -15.3% (inactive). With `Cc1ccc(C(=O)N2CCN(c3cccc(Cl)c3)CC2)cc1C` the cytotoxicity was -5.4% (inactive). In the case of `Cc1noc(C)c1CSc1nnc(-c2ccccc2)n1Cc1ccco1`, the cytotoxicity was 2.6% (inactive). With `Cc1cccc(OCC(=O)NCCN2CCOCC2)c1` the cytotoxicity was 5.4% (inactive). In the case of `Cn1c(SCC(=O)NC2CCCC2)nnc1-c1ccc(S(=O)(=O)N2CCOCC2)cc1`, the cytotoxicity was 4.3% (inactive). In the case of `COc1ccccc1NS(=O)(=O)c1ccc(Cl)cc1`, the cytotoxicity was 11.9% (inactive). With `CC(C)(C)C(=O)/C(=C\c1ccc([N+](=O)[O-])cc1)n1cncn1` the cytotoxicity was 89% (active). For `Cc1cc(=O)oc2cc(OCC3CC(c4ccccc4Cl)=NO3)ccc12` (configuration not stated), the cytotoxicity was 63.5% (active). For `Oc1ccc(-c2nc(-c3ccc(O)c(O)c3)cs2)cc1`, the cytotoxicity was 61.2% (active). For `O=C(OC1CCS(=O)(=O)c2sccc21)c1ccccc1` (configuration not stated), the cytotoxicity was -6.9% (inactive). With `CSc1cc(-c2ccccc2)n(Cc2c(Cl)cccc2Cl)c(=O)c1C#N` the cytotoxicity was 58.7% (active). In the case of `c1ccc(-c2cc(-c3nc(-c4ccccn4)no3)c3ccccc3n2)cc1`, the cytotoxicity was -10.1% (inactive). In the case of `Cc1cc(N)n(-c2ncnc3scc(-c4ccc(Cl)cc4)c23)n1`, the cytotoxicity was 7.2% (inactive). In the case of `c1ccc2sc(-c3ccc4c(c3)OCO4)nc2c1`, the cytotoxicity was 0.6% (inactive). In the case of `COc1cccc(C2N(c3ccccn3)C(=O)C3CCCN32)c1OC` (configuration not stated), the cytotoxicity was -9.8% (inactive). For `CC(C)COc1ccc(CNC(=S)N/N=C/c2ccc([N+](=O)[O-])cc2)cc1`, the cytotoxicity was -12.7% (inactive). With `COc1ccccc1NC(=O)CSc1nnc(COc2ccc(Cl)cc2)n1Cc1ccco1` the cytotoxicity was -2% (inactive). With `COc1ccc(C(=O)Nc2ccc(N3CCOCC3)cc2)cc1OC` the cytotoxicity was -4.9% (inactive). With `CC1=CC(C)(C)Nc2ccc(OC(=O)CN3C(=O)C4CCCCC4C3=O)cc21` (configuration not stated) the cytotoxicity was -1% (inactive). For `CCOC(=O)N1CCN(C(=O)c2ccccc2Oc2ccccc2)CC1`, the cytotoxicity was 3.5% (inactive). In the case of `COc1cccc(NC(=O)CC2C(=O)NC3CCCCC3N2C(=O)c2ccc(F)cc2)c1` (configuration not stated), the cytotoxicity was -16.2% (inactive). For `CCOc1ccc2nc(NCCO)[nH]c2c1`, the cytotoxicity was -12% (inactive). In the case of `O=C(CSCc1c(Cl)cccc1Cl)NCc1ccco1`, the cytotoxicity was 6.4% (inactive). With `C=Cn1c(C(=O)O)cc(CC)c1-c1ccccc1` the cytotoxicity was -2.7% (inactive). With `CCOC(=O)C1CCCN(Cc2ccccc2OCC)C1` (configuration not stated) the cytotoxicity was 8.9% (inactive).
